Measurements from PubChem BioAssay.
For some assays here: Measured potencies and affinities stand elsewhere. Active and inactive are the calls of the source. Unless noted, the rule behind the calls is not given here.

Assays:
[1] = antimalarial activity against Dd2 strain (AID 2302;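 active = growth inhibition above 50% at the single 2 µM test dose, taken to imply half-maximal potency below 2 µM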;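 note: 0% = DMSO untreated growth and 100% = chloroquine plus artemisinin killed control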); conditions: P. falciparum Dd2 in RBCs, LDH growth readout, 72 h; at 2 µM; active compounds read high
[2] = HepG2 cytotoxicity, primary screen, cytotoxicity control for P. falciparum antimalarial project, cell-based, ATP luminescence (AID 2303;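 active = inhibition above 50%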;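 note: 0% = DMSO wells and 100% = digitonin-killed cells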); conditions: HepG2 viability, 24-48 h, at 10 µM, active compounds read high
[3] = target: L-lactate dehydrogenase (Plasmodium falciparum (isolate CDC / Honduras)) (UniProt Q27743); experiment: PfLDH activity inhibition – cell lysate, 3D7 strain, counter-screen for P. falciparum growth inhibition project (AID 2304);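 note: 0% = vehicle and 100% = reference inhibitor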; conditions: P. falciparum 3D7 crude extract, LDH APAD/NBT absorbance; at 2 µM; active compounds read high
[4] = inhibition of 3D7 malaria parasite growth – strain 3D7 (AID 2306);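 note: 0% = DMSO wells and 100% = chloroquine plus artemisinin control wells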; conditions: P. falciparum 3D7 erythrocytic growth, LDH absorbance, 72 h; at 2 µM; active compounds read high
[5] = target: Calcium-dependent protein kinase 1 (Plasmodium falciparum (isolate 3D7)) (UniProt P62344); experiment: PfCDPK1 kinase inhibitors, biochemical, TCAMS library (AID 1159585; cut-off not given, nearly all actives have IC50 up to about 0.98 µM;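 note: inhibitors leave more ATP so luminescence rises with inhibition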); conditions: recombinant PfCDPK1, Kinase-Glo ATP depletion luminescence
[6] = target: Plasmodium falciparum protein kinase 6 (PK6, PF3D7_1337100) (UniProt Q8IDW1); experiment: PfPK6 kinase inhibitors, biochemical, TCAMS library (AID 1159586); conditions: recombinant PfPK6, Kinase-Glo ATP depletion luminescence
[7] = target: Protein kinase 7 (PK7), Plasmodium falciparum 3D7 (PF3D7_0213400) (UniProt Q7YTF7); experiment: inhibition of Plasmodium PK7 catalytic activity – biochemical, TCAMS antimalarial set, Kinase-Glo luminescence (AID 1159587); conditions: recombinant PfPK7, Kinase-Glo ATP depletion luminescence
[8] = target: Calcium-dependent protein kinase 4 (Plasmodium falciparum (isolate 3D7)) (UniProt Q8IBS5); experiment: PfCDPK4 kinase inhibitors, biochemical, TCAMS library (AID 1159588; cut-off not given, nearly all actives have IC50 up to about 0.91 µM); conditions: recombinant PfCDPK4, Kinase-Glo ATP depletion luminescence
Calcium-dependent protein kinase 4 (Plasmodium falciparum (isolate 3D7)), sequence (Q8IBS5 whole entry, looked up): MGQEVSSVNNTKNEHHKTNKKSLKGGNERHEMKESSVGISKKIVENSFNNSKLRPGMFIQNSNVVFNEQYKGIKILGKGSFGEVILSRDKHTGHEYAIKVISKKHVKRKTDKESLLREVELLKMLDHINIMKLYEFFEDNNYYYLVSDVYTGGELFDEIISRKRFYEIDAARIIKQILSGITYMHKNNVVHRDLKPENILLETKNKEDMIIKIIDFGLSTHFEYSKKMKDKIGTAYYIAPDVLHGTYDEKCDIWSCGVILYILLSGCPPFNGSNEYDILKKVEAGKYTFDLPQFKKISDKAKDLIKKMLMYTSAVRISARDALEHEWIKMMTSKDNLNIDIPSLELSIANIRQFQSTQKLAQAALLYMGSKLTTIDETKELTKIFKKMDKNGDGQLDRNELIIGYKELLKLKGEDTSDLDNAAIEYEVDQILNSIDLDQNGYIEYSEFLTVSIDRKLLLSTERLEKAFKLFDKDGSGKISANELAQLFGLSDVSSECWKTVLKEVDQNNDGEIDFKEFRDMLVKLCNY

Protein kinase 7 (PK7), Plasmodium falciparum 3D7 (PF3D7_0213400), sequence (Q7YTF7 1-343): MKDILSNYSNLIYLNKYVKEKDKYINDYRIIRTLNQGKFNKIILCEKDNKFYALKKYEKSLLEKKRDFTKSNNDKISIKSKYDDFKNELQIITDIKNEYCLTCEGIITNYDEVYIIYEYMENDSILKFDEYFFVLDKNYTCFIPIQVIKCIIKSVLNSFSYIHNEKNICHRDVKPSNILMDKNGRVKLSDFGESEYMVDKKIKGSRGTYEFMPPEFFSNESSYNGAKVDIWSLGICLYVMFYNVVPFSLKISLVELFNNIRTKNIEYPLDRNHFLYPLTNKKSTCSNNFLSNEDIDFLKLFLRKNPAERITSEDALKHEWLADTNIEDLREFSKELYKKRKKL
Calcium-dependent protein kinase 1 (Plasmodium falciparum (isolate 3D7)), sequence (P62344 whole entry, looked up): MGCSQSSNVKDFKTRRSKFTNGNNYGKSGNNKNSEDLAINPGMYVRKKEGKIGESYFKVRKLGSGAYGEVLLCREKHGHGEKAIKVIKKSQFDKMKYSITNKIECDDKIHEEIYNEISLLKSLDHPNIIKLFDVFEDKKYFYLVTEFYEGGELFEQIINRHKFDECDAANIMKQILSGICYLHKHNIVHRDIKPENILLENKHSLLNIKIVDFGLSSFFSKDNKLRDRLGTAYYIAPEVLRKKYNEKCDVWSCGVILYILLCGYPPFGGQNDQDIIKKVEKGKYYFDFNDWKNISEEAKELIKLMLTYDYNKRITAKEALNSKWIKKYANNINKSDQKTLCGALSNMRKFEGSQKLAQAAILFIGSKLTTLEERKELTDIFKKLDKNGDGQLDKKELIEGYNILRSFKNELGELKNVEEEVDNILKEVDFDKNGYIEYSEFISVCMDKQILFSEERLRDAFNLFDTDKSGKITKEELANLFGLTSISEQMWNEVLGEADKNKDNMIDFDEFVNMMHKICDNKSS
L-lactate dehydrogenase (Plasmodium falciparum (isolate CDC / Honduras)), sequence (Q27743 whole entry, looked up): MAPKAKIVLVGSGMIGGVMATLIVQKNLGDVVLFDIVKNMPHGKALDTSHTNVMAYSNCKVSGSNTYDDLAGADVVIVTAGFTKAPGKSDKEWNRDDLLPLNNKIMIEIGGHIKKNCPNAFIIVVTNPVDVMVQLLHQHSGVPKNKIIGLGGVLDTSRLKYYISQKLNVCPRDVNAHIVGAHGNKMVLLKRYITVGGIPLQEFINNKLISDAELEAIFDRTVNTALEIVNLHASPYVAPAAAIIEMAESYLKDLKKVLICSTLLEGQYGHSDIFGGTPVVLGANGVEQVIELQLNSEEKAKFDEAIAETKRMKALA
Plasmodium falciparum protein kinase 6 (PK6, PF3D7_1337100), sequence (Q8IDW1 1-305): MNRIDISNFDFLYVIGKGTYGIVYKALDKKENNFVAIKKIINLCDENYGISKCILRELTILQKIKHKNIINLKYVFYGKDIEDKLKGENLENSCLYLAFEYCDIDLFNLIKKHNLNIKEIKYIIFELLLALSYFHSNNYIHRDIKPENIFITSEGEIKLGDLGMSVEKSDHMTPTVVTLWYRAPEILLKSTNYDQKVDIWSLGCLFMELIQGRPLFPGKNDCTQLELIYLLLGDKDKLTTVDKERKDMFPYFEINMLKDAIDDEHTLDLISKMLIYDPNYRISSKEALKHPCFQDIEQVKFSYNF

O=C(Nc1cccc(-c2ccc(-c3nc4ccccc4[nH]3)cc2)c1)c1cnn2cccnc12
active: growth inhibition [4] 87%
inactive: growth inhibition [1] 1% | inhibition [2] 9% | inhibition [3] -3% | outcome [5] | outcome [6] | outcome [7] | outcome [8]

CCN(CC)CCOc1ccc(C(O)(C#CC(O)(c2ccc(C)cc2)c2ccc(OCCN(CC)CC)cc2)c2ccc(C)cc2)cc1 (stereo not given)
inactive: inhibition [3] 6% | outcome [5] | outcome [6] | outcome [7] | outcome [8]
active: growth inhibition [1] 98% | inhibition [2] 94% | growth inhibition [4] 97%

CN1CCC(N(Cc2ccc(-c3cnc(NCc4ccccc4)nc3)cc2)S(=O)(=O)c2ccccc2)CC1
active: growth inhibition [4] 102%
inactive: growth inhibition [1] 10% | inhibition [2] 48% | inhibition [3] 1% | outcome [5] | outcome [6] | outcome [7] | outcome [8]

COc1cccc(C=Cc2nc(=O)c3ccccc3o2)c1OC
inactive: inhibition [2] -19% | inhibition [3] 7% | outcome [5] | outcome [6] | outcome [7] | outcome [8]
active: growth inhibition [1] 97% | growth inhibition [4] 97%

CC(C)N1CCN(C(CN2CCN(CCCOc3ccc(-c4ccccc4)cc3)CC2)c2ccc(F)cc2)CC1 (stereo not given)
active: growth inhibition [1] 100% | inhibition [2] 100% | growth inhibition [4] 100%
inactive: inhibition [3] -2% | outcome [5] | outcome [6] | outcome [7] | outcome [8]

O=C(N[C@@H](Cc1ccccc1)C(=O)NC1CCCCC1)c1ccc(O)c(-c2ccc(Cl)c(Cl)c2)c1
inactive: inhibition [2] -5% | inhibition [3] 1% | outcome [5] | outcome [6] | outcome [7] | outcome [8]
active: growth inhibition [1] 99% | growth inhibition [4] 98%

O=C(CCc1ccccc1)NC(c1ccc(Cl)cc1)c1ccc2cccnc2c1O (stereo not given)
active: inhibition [2] 59% | growth inhibition [4] 95%
inactive: growth inhibition [1] 49% | inhibition [3] 2% | outcome [5] | outcome [6] | outcome [7] | outcome [8]

O=C(Nc1cccc(CN2CCCN(CC3CC3)CC2)c1)c1ccc(-c2ccccc2)cc1
inactive: growth inhibition [1] 5% | inhibition [2] 15% | inhibition [3] 6% | outcome [5] | outcome [6] | outcome [7] | outcome [8]
active: growth inhibition [4] 96%

O=C(Nc1cc(Cl)cc(Cl)c1)Nc1ccccc1C(=O)NC1CCCCC1
inactive: inhibition [2] 12% | inhibition [3] 4% | outcome [5] | outcome [6] | outcome [7] | outcome [8]
active: growth inhibition [1] 100% | growth inhibition [4] 101%

CCCC(N)C(=O)NC1CCN(c2c(F)c(N)c3c(=O)c(C(=O)O)cn4c3c2Oc2ccccc2-4)C1 (stereo not given)
active: growth inhibition [1] 98% | inhibition [2] 66% | growth inhibition [4] 98%
inactive: inhibition [3] -5% | outcome [5] | outcome [6] | outcome [7] | outcome [8]

O=C(Nc1ccc(Cn2ncc(N3CCCNCC3)c(Cl)c2=O)cc1)Nc1ccc(C(F)(F)F)cc1
inactive: inhibition [2] 12% | inhibition [3] 4% | outcome [5] | outcome [6] | outcome [7] | outcome [8]
active: growth inhibition [1] 58% | growth inhibition [4] 90%

CC(=O)c1ccc(-c2cccc3c(CC(=O)Nc4ccc5nccc(N6CCN(C)CC6)c5c4)cccc23)cc1
active: growth inhibition [1] 96% | growth inhibition [4] 101%
inactive: inhibition [2] 3% | inhibition [3] -11% | outcome [5] | outcome [6] | outcome [7] | outcome [8]

N#Cc1c(N2CCN(c3ccc(F)cc3)CC2)nc(N)c2c(N)nc3c(c12)CC(=O)N3C1CC1
active: growth inhibition [1] 82% | growth inhibition [4] 95%
inactive: inhibition [2] 2% | inhibition [3] -8% | outcome [5] | outcome [6] | outcome [7] | outcome [8]

CCOC(=O)c1c(NC(=O)c2ccccc2)sc2c(O)c(CN(CC)CC)ccc12
active: growth inhibition [1] 100% | growth inhibition [4] 100%
inactive: inhibition [2] 9% | inhibition [3] 4% | outcome [5] | outcome [6] | outcome [7] | outcome [8]

O=C(Nc1cccc(CN2CCN(Cc3ccc(O)cc3)CC2)c1)c1cc2ccccc2o1
inactive: growth inhibition [1] 12% | inhibition [2] 8% | inhibition [3] -3% | outcome [5] | outcome [6] | outcome [7] | outcome [8]
active: growth inhibition [4] 81%

O=C(/C=C/c1cccc2ccccc12)NCCCCCN1CCC(c2c[nH]c3ccccc23)CC1
inactive: growth inhibition [1] 6% | inhibition [3] -1% | outcome [5] | outcome [6] | outcome [7] | outcome [8]
active: inhibition [2] 55% | growth inhibition [4] 92%

CCCNC(=O)C1CCN(C(c2ccc(Cl)cc2)c2ccc(Cl)cc2)CC1
active: growth inhibition [1] 96% | growth inhibition [4] 98%
inactive: inhibition [2] 7% | inhibition [3] 4% | outcome [5] | outcome [6] | outcome [7] | outcome [8]

CN1CCN(c2ccnc3ccc(NC(=O)Cc4ccc(-c5ccncc5)c5ccccc45)cc23)CC1
inactive: inhibition [2] 32% | inhibition [3] 3% | outcome [5] | outcome [6] | outcome [7] | outcome [8]
active: growth inhibition [1] 101% | growth inhibition [4] 103%

CN1CCN(c2ccnc3cc4ccccc4cc23)CC1
inactive: growth inhibition [1] 49% | inhibition [2] 11% | inhibition [3] -9% | outcome [5] | outcome [6] | outcome [7] | outcome [8]
active: growth inhibition [4] 93%

COc1ccc(-c2nonc2NC(=O)c2cccc(Cl)c2)cc1OC
inactive: inhibition [2] 41% | inhibition [3] 4% | outcome [5] | outcome [6] | outcome [7] | outcome [8]
active: growth inhibition [1] 63% | growth inhibition [4] 98%

CC1CC(NCCCNc2cc(=O)c3ccccc3[nH]2)c2cc(Cl)c(Cl)c(Cl)c21 (stereo not given)
inactive: inhibition [2] 0% | inhibition [3] 3% | outcome [5] | outcome [6] | outcome [7] | outcome [8]
active: growth inhibition [1] 69% | growth inhibition [4] 100%

O=C(Nc1ccc(-c2cccc(-c3nc4ccc(C(F)(F)F)cc4[nH]3)c2)cc1)Nc1ccc(F)c(F)c1F
active: growth inhibition [1] 85% | inhibition [2] 58% | growth inhibition [4] 99%
inactive: inhibition [3] 1% | outcome [5] | outcome [6] | outcome [7] | outcome [8]

Cc1nccn1CCNC(=O)CN1CCC2(CCC1=O)CC(=O)c1ccccc1O2 (stereo not given)
active: growth inhibition [4] 98%
inactive: growth inhibition [1] 4% | inhibition [2] -7% | inhibition [3] 7% | outcome [5] | outcome [6] | outcome [7] | outcome [8]

Cc1cccc2[nH]c(-c3ccc(-c4ccc(CN5CCN(c6ccncc6)CC5)cc4)cc3)nc12
inactive: inhibition [3] 3% | outcome [5] | outcome [6] | outcome [7] | outcome [8]
active: growth inhibition [1] 100% | inhibition [2] 98% | growth inhibition [4] 102%

C#CC(C)(CO)N1CCCC1 (stereo not given)
active: growth inhibition [4] 95%
inactive: growth inhibition [1] 1% | inhibition [2] 10% | inhibition [3] -4% | outcome [5] | outcome [6] | outcome [7] | outcome [8]

CC(=O)Oc1c(C2CCN(CCCCNC(=O)c3ccc(NC(=O)c4ccc(Cl)cc4)cc3)CC2)ccc2ccccc12
inactive: inhibition [2] 24% | inhibition [3] -6% | outcome [5] | outcome [6] | outcome [7] | outcome [8]
active: growth inhibition [1] 92% | growth inhibition [4] 101%

CN(C)CCNC(=O)N1CCCN(c2ncnc3cc(-c4ccc(Cl)cc4)sc23)CC1
inactive: growth inhibition [1] 21% | inhibition [2] 41% | inhibition [3] 4% | outcome [5] | outcome [6] | outcome [7] | outcome [8]
active: growth inhibition [4] 98%

CCOc1ccc2c(NN=Cc3cccc(Cl)c3)cc(C)nc2c1
active: growth inhibition [4] 93%
inactive: growth inhibition [1] 34% | inhibition [2] -5% | inhibition [3] -2% | outcome [5] | outcome [6] | outcome [7] | outcome [8]

COc1cc2c(C3CCN(CC4CCC(NC(=O)/C=C/c5ccc(Cl)c(Cl)c5)CC4)CC3)c[nH]c2cn1 (stereo not given)
inactive: inhibition [2] 44% | inhibition [3] -5% | outcome [5] | outcome [6] | outcome [7] | outcome [8]
active: growth inhibition [1] 100% | growth inhibition [4] 101%

CC(C)(C)c1ccc(NC(=O)c2cccc(CN3CCCN(Cc4cccc(C#N)c4)CC3)c2)cc1
active: growth inhibition [4] 97%
inactive: growth inhibition [1] 12% | inhibition [2] 39% | inhibition [3] 4% | outcome [5] | outcome [6] | outcome [7] | outcome [8]

O=C(Cn1c(CCc2cccc(F)c2F)cc(=O)c2cccnc21)N(CCn1ccnc1)Cc1ccc(-c2ccc(C(F)(F)F)cc2)cc1
active: growth inhibition [1] 62% | growth inhibition [4] 99%
inactive: inhibition [2] 39% | inhibition [3] 0% | outcome [5] | outcome [6] | outcome [7] | outcome [8]

c1ccc(CN2CCC(NCc3ccccc3-c3cccc(CNC4CCCC4)c3)CC2)cc1
inactive: inhibition [2] 35% | inhibition [3] 6% | outcome [5] | outcome [6] | outcome [7] | outcome [8]
active: growth inhibition [1] 59% | growth inhibition [4] 101%

Cc1cccc2[nH]c(-c3ccc(-c4cccc(NC(=O)CCc5cnc[nH]5)c4)s3)nc12
active: growth inhibition [1] 70% | growth inhibition [4] 94%
inactive: inhibition [2] 2% | inhibition [3] -4% | outcome [5] | outcome [6] | outcome [7] | outcome [8]

CCCCc1cc(=O)oc2cc(C)cc(OCc3ccccc3F)c12
active: growth inhibition [1] 78% | growth inhibition [4] 92%
inactive: inhibition [2] 8% | inhibition [3] -1% | outcome [5] | outcome [6] | outcome [7] | outcome [8]

O=C(NC1CC1)c1cnc(N2CCN(Cc3ccc(Cl)cc3)CC2)c(Cl)c1
active: growth inhibition [1] 91% | growth inhibition [4] 93%
inactive: inhibition [2] 39% | inhibition [3] 0% | outcome [5] | outcome [6] | outcome [7] | outcome [8]

CN1c2ccc([N+](=O)[O-])cc2C(C)(C)C12C=Cc1cc(Br)cc([N+](=O)[O-])c1O2 (stereo not given)
active: growth inhibition [1] 99% | growth inhibition [4] 101%
inactive: inhibition [2] -8% | inhibition [3] 1% | outcome [5] | outcome [6] | outcome [7] | outcome [8]

COc1cc2nc(NCCc3ccccc3)nc(NCCCc3ccccc3)c2cc1OC
active: growth inhibition [1] 101% | growth inhibition [4] 101%
inactive: inhibition [2] 21% | inhibition [3] 2% | outcome [5] | outcome [6] | outcome [7] | outcome [8]

CCCC[C@@H](C(=O)NCCc1ccc(Cl)cc1)N1C(=O)CCC1C(=O)Nc1ccc(Cl)c(Cl)c1 (stereo not given in full)
active: growth inhibition [4] 95%
inactive: growth inhibition [1] 2% | inhibition [2] 4% | inhibition [3] 2% | outcome [5] | outcome [6] | outcome [7] | outcome [8]

CCOC(=O)c1cc2c(CCN3C(=O)c4ccccc4C3=O)cn(C)c2cc1-c1ccncc1
inactive: inhibition [3] 2% | outcome [5] | outcome [6] | outcome [7] | outcome [8]
active: growth inhibition [1] 90% | inhibition [2] 99% | growth inhibition [4] 101%

CC(C)c1ccc(CN2CCC(CNC(=O)c3cc(-c4cccc(Cl)c4)cs3)C2)cc1 (stereo not given)
inactive: growth inhibition [1] 43% | inhibition [2] 42% | inhibition [3] 1% | outcome [5] | outcome [6] | outcome [7] | outcome [8]
active: growth inhibition [4] 99%
